{"source": "PubChem BioAssay", "note": "Unmarked numbers belong to inactive results. Active and inactive are the calls of the source.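 How the source made its calls: active means normalized viability below 100% at a tested concentration; inactive means the rest.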", "data": [{"assay": "drug combination growth inhibition, ovarian cancer – cell-based, oncology-focused library, rucaparib conditional, profiling panel (AID 1508598)", "settings": "patient-derived ovarian cancer cells, CellTiter-Glo viability, 144 h; at 0.00122 µM; OCI-P5x cells; without rucaparib; hits give low values", "values": [{"smiles": "CNC(=O)c1ccc(N2C(=S)N(c3ccc(C#N)c(C(F)(F)F)c3)C(=O)C2(C)C)cc1F", "viability": "82% (active)"}, {"smiles": "Cn1cncc1[C@@](N)(c1ccc(Cl)cc1)c1ccc2c(c1)c(-c1cccc(Cl)c1)cc(=O)n2C", "viability": "109%"}, {"smiles": "O=C(O)c1ccc2c(c1)nc(Nc1cccc(Cl)c1)c1ccncc12", "viability": "111%"}, {"smiles": "CC(C)C[C@H](NC(=O)CNC(=O)c1cc(Cl)ccc1Cl)B(O)O", "viability": "111%"}, {"smiles": "CC1(C)CCC(c2ccc(Cl)cc2)=C(CN2CCN(c3ccc(C(=O)NS(=O)(=O)c4ccc(N[C@H](CCN5CCOCC5)CSc5ccccc5)c(S(=O)(=O)C(F)(F)F)c4)cc3)CC2)C1", "viability": "106%"}, {"smiles": "C#Cc1cccc(Nc2ncnc3cc(OCCOC)c(OCCO)cc23)c1", "viability": "114%"}, {"smiles": "CC(C)CC(=O)Nc1n[nH]c2c1CN(C(=O)C1CCN(C)CC1)C2(C)C", "viability": "118%"}, {"smiles": "C=CCn1c(=O)c2cnc(Nc3ccc(N4CCN(C)CC4)cc3)nc2n1-c1cccc(C(C)(C)O)n1", "viability": "98.1% (active)"}, {"smiles": "O=C(O)[C@H](Cc1c[nH]c2ccccc12)N1C(=O)c2ccccc2C1=O", "viability": "93.9% (active)"}, {"smiles": "O=C(NC1CCNCC1)c1[nH]ncc1NC(=O)c1c(Cl)cccc1Cl", "viability": "103%"}, {"smiles": "CC(C)C[C@H](NC(=O)CNC(=O)c1cc(Cl)ccc1Cl)B1OC(=O)CC(CC(=O)O)(C(=O)O)O1", "note": "(some centres not stated)", "viability": "110%"}]}, {"assay": "drug combination growth inhibition, ovarian cancer – cell-based, oncology-focused library, rucaparib conditional, profiling panel (AID 1508598)", "settings": "patient-derived ovarian cancer cells, CellTiter-Glo viability, 144 h; at 0.00488 µM; OCI-C5x cells; with rucaparib 10 µM; hits give low values; 100% = cells with rucaparib alone", "values": [{"smiles": "CNC(=O)c1ccc(N2C(=S)N(c3ccc(C#N)c(C(F)(F)F)c3)C(=O)C2(C)C)cc1F", "viability": "110%"}, {"smiles": "Cn1cncc1[C@@](N)(c1ccc(Cl)cc1)c1ccc2c(c1)c(-c1cccc(Cl)c1)cc(=O)n2C", "viability": "115%"}, {"smiles": "O=C(O)c1ccc2c(c1)nc(Nc1cccc(Cl)c1)c1ccncc12", "viability": "106%"}, {"smiles": "CC(C)C[C@H](NC(=O)CNC(=O)c1cc(Cl)ccc1Cl)B(O)O", "viability": "126%"}, {"smiles": "CC1(C)CCC(c2ccc(Cl)cc2)=C(CN2CCN(c3ccc(C(=O)NS(=O)(=O)c4ccc(N[C@H](CCN5CCOCC5)CSc5ccccc5)c(S(=O)(=O)C(F)(F)F)c4)cc3)CC2)C1", "viability": "32.2% (active)"}, {"smiles": "C#Cc1cccc(Nc2ncnc3cc(OCCOC)c(OCCO)cc23)c1", "viability": "119%"}, {"smiles": "CC(C)CC(=O)Nc1n[nH]c2c1CN(C(=O)C1CCN(C)CC1)C2(C)C", "viability": "120%"}, {"smiles": "C=CCn1c(=O)c2cnc(Nc3ccc(N4CCN(C)CC4)cc3)nc2n1-c1cccc(C(C)(C)O)n1", "viability": "121%"}, {"smiles": "O=C(O)[C@H](Cc1c[nH]c2ccccc12)N1C(=O)c2ccccc2C1=O", "viability": "118%"}, {"smiles": "O=C(NC1CCNCC1)c1[nH]ncc1NC(=O)c1c(Cl)cccc1Cl", "viability": "118%"}, {"smiles": "CC(C)C[C@H](NC(=O)CNC(=O)c1cc(Cl)ccc1Cl)B1OC(=O)CC(CC(=O)O)(C(=O)O)O1", "note": "(some centres not stated)", "viability": "100%"}]}]}
